Here are results for 40 compounds from PubChem BioAssay (Tox21).

“And” between values parts separate entries of the source, which are not always exact repeats. Equal values may be shown once. Records with an inconclusive call do not appear. A number with no mark means an inactive call. The source made the active and inactive calls. Calls come from the whole dose curve.
% is set by controls: 0 for no effect and ±100 for the full control effect; potency is the fitted concentration of half-maximal effect.

A short description of this assay: p53 small molecule agonists, cell-based qHTS assay with human liver microsomes: qHTS cell viability counter screen (AID 1963579). Note: nearly all actives have a fitted effect of over 45% in size. The note with it: p53RE-bla HCT-116 viability, ATP luminescence, 16 h, HLM; series mostly up to 66 µM; activity change, negative = cytotoxicity: at the top concentration. From the text: National Center for Advancing Translational Sciences [NCATS]
Division of Preclinical Innovation [DPI]
U.S. Environmental Protection Agency [EPA]
National Institutes of Environmental Health Sciences [NIEHS]
National Toxicology Program [NTP]
U.S. Food and Drug Administration [FDA]
p53, a tumor suppressor protein, is activated following cellular insult, including DNA damage and other cellular stresses. The activation of p53 regulates cell fate by inducing DNA repair, cell cycle arrest, apoptosis, or cellular senescence. The activation of p53, therefore, is a good indicator of DNA damage and other cellular stresses. […] The activation of the reporter gene under culture conditions can be detected by fluorescence intensity. This cell line was used to screen the Tox21 10K compound library in the condition of presence of human liver microsomes and to identify agonists that activate the p53 signaling pathway after in vitro metabolic activation (Ooka et al., Archive of Toxicology 96:1975-1987, 2022).
Tox21 Assay Protocol Summary:
The p53RE-bla cells were dispensed at 4,000cells/3ul/well in 1536-well black-clear bottom plates. After the assay plates were incubated at 37 C, 5% CO2 incubator for 5 hours, 23 nL of compounds dissolved in DMSO, positive controls or DMSO only was transferred to the assay plate. Following compound addition, 3 uL of human liver microsomes (XenoTech, Kansas City, KS) at final concentration of 0.5 mg/mL and 1uL of B-Nicotinamide adenine dinucleotide 2'-phosphate (NADPH) at final concentration of 0.5 mg/mL were transferred to the assay plate. The plates were incubated at 37 C for 16 hours. 1 uL of LiveBLAzer detection mixture was added to each well and the plates were incubated at room temperature in the dark for 2 h. Fluorescence intensity at 460 and 530 nm emission and 405 nm excitation were measured by an Envision plate reader. For cell viability readout that measures cytotoxicity, 4 ul/well of CellTiter-Glo reagent was added into the assay plates using a Flying Reagent Dispenser. After 30 min incubation at room temperature, the luminescence intensity in the plates was measured using a ViewLux plate reader.
As for `CC(C)CCCCCOC(=O)CCS`, the “activity change, negative = cytotoxicity” value is 7.21%.
Still for that read-out and setting: under `CCOC(=S)SSC(=S)OCC` stands 0.407%.
Same read-out and setting: under `Clc1ccc(C(c2ccccc2Cl)C(Cl)Cl)cc1` (stereo not given) stands -2.66% [at 30.3 µM].
The same measure, in the same setting: under `CCC(C)S` (stereo not given) stands 2.56% [at 2.33 µM].
With `CCCCC(CC)COC(=O)CCCCCCCC(=O)OCC(CC)CCCC` (stereo not given), the Potency entry was “inactive”.
In the case of `CC(=O)O[C@H](CC(=O)[O-])C[N+](C)(C)C`, the “activity change, negative = cytotoxicity” value was -0.96%.
Still for that read-out and setting: under `CC(C)(C)c1ccc(C(=O)CCCCl)cc1` stands -0.911% [at 30.3 µM]; under `CCC(C(=O)NC(N)=O)c1ccccc1` (stereo not given), -2.54%.
The same measure, in the same setting: the value for `C[n+]1ccn(Cc2ccccc2)c1` was -5.47%.
Still for that read-out and setting: under `c1ccc2cnccc2c1` stands -3.4%.
For `Cc1cccnc1`, the Potency result is “inactive”.
`CCN(Cc1cccc(S(=O)(=O)O)c1)c1ccccc1`: the “activity change, negative = cytotoxicity” value is -1.36%.
Regarding `Cc1ccccc1OCC1CO1` (stereo not given), the “activity change, negative = cytotoxicity” value is 3.75%.
For `N#[N+]c1ccc2c(S(=O)(=O)[O-])cccc2c1O`, the “activity change, negative = cytotoxicity” value is 1.02%.
As to `COc1nc(C)nc(NC(=O)NS(=O)(=O)c2ccccc2OCCCl)n1`, the “activity change, negative = cytotoxicity” value was -0.537%.
As for `CC1=CCC(O)(C(C)C)CC1` (stereo not given), the “activity change, negative = cytotoxicity” value is -1.24%.
Still for that read-out and setting: the value for `CCC(C)(C)C1CCCCC1OC(C)=O` (stereo not given) was -10.4%.
On to `Oc1ccc2cc(SSc3ccc4cc(O)ccc4c3)ccc2c1`, for which the Potency entry was “inactive”.
In the case of `CCOC(=O)CN`, the “activity change, negative = cytotoxicity” value was -2.88%.
The same measure, in the same setting: the value for `CCC(=O)OC/C=C(\C)CCC=C(C)C` was 0.809%; that for `CCCCCCS` was 0.0684%; that for `NC(=O)c1ccccc1Cl` was -1.12%.
Same read-out and setting: under `[O]=[Zr]` stands 5.03%.
Turning to `N[C@H](Cc1c[nH]c2ccccc12)C(=O)O`, the Potency entry was “inactive”.
Take `CC(C)(C)OCC1CO1` (stereo not given): the “activity change, negative = cytotoxicity” value is -8.76%.
With `C=CC(=O)OCC(CO)(COC(=O)C=C)COC(=O)C=C`, the Potency was 45.9 µM (active) and 9.13 µM (active).
As to `Cc1ccc(C(C)C)cc1O`, the “activity change, negative = cytotoxicity” value was -6.45%.
For `NCCN1CCNC1=O`, the “activity change, negative = cytotoxicity” value was -13.6%.
Same read-out and setting: under `COc1cc(C(=S)N2CCOCC2)ccc1O` stands -0.569% [at 30.3 µM]; under `CCCCCCCCCCCCCCCC(=O)NCCO`, 8.3% [at 30.3 µM].
Consider `Oc1ccc(OCc2ccccc2)cc1`, for which the Potency result is “inactive”.
Consider `O=c1[nH]c2ccccc2c(=O)n1CCCl`, for which the “activity change, negative = cytotoxicity” value is 10.2% [at 30.3 µM].
Consider `O=c1n(CCCN2CCN(c3cccc(Cl)c3)CC2)nc2ccccn12`, for which the Potency entry is “inactive”.
As to `Cc1ccccc1C(N)=O`, the “activity change, negative = cytotoxicity” value is -2.46%.
Same read-out and setting: under `CC1COc2ccccc2N1` (stereo not given) stands 0.532%; under `CCCCCCCCCCCC(=O)OC[C@@H](O)[C@H]1OC[C@H](OCCO)[C@H]1OCCO`, 11.5%.
As for `CC(C)(C)C(=O)C1C(=O)c2ccccc2C1=O`, the Potency entry was “inactive”.
Take `NS(=O)(=O)c1cc2c(cc1C(F)(F)F)NC(Cc1ccccc1)NS2(=O)=O` (stereo not given): the “activity change, negative = cytotoxicity” value is 4.33% [at 30.3 µM].
Consider `Oc1c(Cl)ccc(Cl)c1Cl`, for which the Potency entry was “inactive”.
For `CC(C)(C)C(=O)OCOP(=O)(COCCn1cnc2c(N)ncnc21)OCOC(=O)C(C)(C)C`, the “activity change, negative = cytotoxicity” value is -3.07% [at 30.3 µM].
